Experimental data as given in PubChem BioAssay (Tox21).
Unmarked numbers belong to inactive results. Results filed as inconclusive are left out. A call without a number means that no potency is given here. Activity calls are given as the source filed them. Unless noted, the call rests on the fitted dose curve; in most records, active means well fitted curve in the direction sought with a large enough effect in the repeat runs; inconclusive means weak or mixed curves; inactive means no such curve, though single readings can be large; an effect the other way counts as inactive or inconclusive.

Key:
[1] = target: Thyrotropin receptor (Homo sapiens) (UniProt P16473); test: qHTS assay to identify small molecule antagonists of the thyroid stimulating hormone receptor (TSHR) signaling pathway (AID 1259385; calls by dose curve; further: nearly all actives have a fitted effect of over 20% in size)
Sequence of Thyrotropin receptor (Homo sapiens) (P16473 whole entry, looked up): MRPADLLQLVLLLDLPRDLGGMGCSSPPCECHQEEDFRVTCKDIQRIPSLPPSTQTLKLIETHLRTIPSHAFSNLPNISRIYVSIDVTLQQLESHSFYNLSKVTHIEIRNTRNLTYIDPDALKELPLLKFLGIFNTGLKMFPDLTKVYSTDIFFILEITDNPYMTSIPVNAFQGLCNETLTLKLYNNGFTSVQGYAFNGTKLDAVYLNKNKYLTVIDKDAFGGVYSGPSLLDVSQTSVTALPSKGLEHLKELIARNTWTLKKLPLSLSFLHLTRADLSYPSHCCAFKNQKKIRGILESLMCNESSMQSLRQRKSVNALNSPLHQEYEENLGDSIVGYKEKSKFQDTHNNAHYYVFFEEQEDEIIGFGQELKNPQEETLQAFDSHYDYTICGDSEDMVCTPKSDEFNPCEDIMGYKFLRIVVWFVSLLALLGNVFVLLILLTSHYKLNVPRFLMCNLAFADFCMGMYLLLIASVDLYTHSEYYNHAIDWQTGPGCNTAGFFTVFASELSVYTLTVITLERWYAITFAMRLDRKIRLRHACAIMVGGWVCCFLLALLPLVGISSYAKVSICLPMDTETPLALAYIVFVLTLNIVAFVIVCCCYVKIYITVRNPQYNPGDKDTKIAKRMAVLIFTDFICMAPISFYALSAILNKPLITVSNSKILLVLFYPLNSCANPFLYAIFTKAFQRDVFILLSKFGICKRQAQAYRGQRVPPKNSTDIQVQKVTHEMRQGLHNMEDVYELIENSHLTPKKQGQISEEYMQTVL
Method in brief: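 Antagonist mode: compound-treated TSHR-expressing HEK293 cells were stimulated with 1.5 ng/mL TSH (final) in presence of Ro20-1724 for 30 min at RT. HTRF cAMP detection after 1 h; each compound tested at 15 concentrations, triplicate.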

[2] = target: Progesterone receptor (Homo sapiens) (UniProt P06401); test: qHTS assay to identify small molecule agonists of the progesterone receptor (PR) signaling pathway (AID 1346784; calls by dose curve; further: nearly all actives have a fitted effect of over 30% in size)
Sequence of Progesterone receptor (Homo sapiens) (P06401 whole entry, looked up): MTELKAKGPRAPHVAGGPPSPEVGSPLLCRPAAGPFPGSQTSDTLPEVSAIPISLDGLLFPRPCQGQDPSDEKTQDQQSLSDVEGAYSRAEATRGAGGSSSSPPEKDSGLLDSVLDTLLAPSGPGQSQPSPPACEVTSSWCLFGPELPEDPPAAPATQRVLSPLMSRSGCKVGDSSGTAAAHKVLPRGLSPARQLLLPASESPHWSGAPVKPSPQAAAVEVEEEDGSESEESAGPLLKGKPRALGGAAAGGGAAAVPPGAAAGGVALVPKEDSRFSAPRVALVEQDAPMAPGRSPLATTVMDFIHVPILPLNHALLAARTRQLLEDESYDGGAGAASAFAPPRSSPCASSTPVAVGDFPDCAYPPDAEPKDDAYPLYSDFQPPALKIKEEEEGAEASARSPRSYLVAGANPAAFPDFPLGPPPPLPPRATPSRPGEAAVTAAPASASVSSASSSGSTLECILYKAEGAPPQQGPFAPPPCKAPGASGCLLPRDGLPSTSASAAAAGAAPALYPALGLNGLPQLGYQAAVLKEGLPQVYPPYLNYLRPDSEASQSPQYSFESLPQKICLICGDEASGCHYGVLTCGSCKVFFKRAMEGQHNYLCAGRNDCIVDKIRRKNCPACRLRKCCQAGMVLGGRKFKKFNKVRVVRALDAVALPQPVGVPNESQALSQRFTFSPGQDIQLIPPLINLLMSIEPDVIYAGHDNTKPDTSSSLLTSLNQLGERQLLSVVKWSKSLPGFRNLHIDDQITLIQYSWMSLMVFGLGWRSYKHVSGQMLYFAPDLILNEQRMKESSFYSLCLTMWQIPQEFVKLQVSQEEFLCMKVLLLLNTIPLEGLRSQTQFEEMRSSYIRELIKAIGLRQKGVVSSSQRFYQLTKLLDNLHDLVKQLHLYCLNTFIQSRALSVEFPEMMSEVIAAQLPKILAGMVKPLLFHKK
Method in brief: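 Fluorescence from LiveBLAzer B/G FRET substrate cleavage (2 hr, RT) reported PR activation in PR-UAS-bla HEK 293T cells treated 16 hr at 37C/5% CO2 with compounds; medium contained 2% charcoal-stripped FBS.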

[3] = target: Progesterone receptor (Homo sapiens) (UniProt P06401); test: qHTS assay to identify small molecule antagonists of the progesterone receptor (PR) signaling pathway (AID 1346795; active means well fitted inhibition curve with a large enough effect in the signal ratio in the repeat runs, not every such curve was filed as active; the % refers to the signal ratio; further: potency means the concentration at half of the fitted maximal effect)
Method in brief: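 Fluorescence intensity measured 2 hr after adding beta-lactamase FRET substrate to PR-UAS-bla HEK293T cells that had been co-treated 16 hr with compound and 1 nM R5020 (final concentration) in 2% charcoal-stripped FBS.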

[4] = qHTS assay to identify small molecule antagonists of the progesterone receptor (PR) signaling pathway - cell viability counter screen (AID 1346798); further: series mostly up to about 92 µM; nearly all actives have a fitted effect of over 50% in size
Method in brief: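 CellTiter-Glo luminescence; PR-UAS-bla HEK293T, 3,000 cells/well; compound + R5020, 16 hr, 37C/5% CO2; 30 min RT before read.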

[5] = qHTS assay to identify small molecule agonists of the progesterone receptor (PR) signaling pathway - cell viability counter screen (AID 1346799; calls by dose curve; further: nearly all actives have a fitted effect of over 45% in size)
Method in brief: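 In parallel with the beta-lactamase readout, cytotoxicity toward PR-UAS-bla HEK293T cells was measured by CellTiter-Glo luminescence following 16 hr compound incubation in 2% charcoal-stripped FBS medium.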

[6] = qHTS assay to identify small molecule antagonists of the TGF-beta/Smad signaling pathway - cell viability counter screen (AID 1346824); further: nearly all actives have a fitted effect of over 50% in size
Method in brief: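 Cytotoxicity counter-screen run in the same wells as the beta-lactamase Smad reporter read: CellTiter-Glo luminescence after 30 min at room temperature. HEK 293T SBE-bla cells had 5 hr compound exposure at 37 C with TGF-beta1 (0.25 ng/mL stock).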

[7] = qHTS assay to identify small molecule agonists of the TGF-beta/Smad signaling pathway - cell viability counter screen (AID 1346829); further: top concentration of the series differs between compounds; nearly all actives have a fitted effect of over 45% in size
Method in brief: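 Luminescence from CellTiter-Glo, read after a 30 min room-temperature incubation, gives cell viability of SBE-bla HEK 293T cells treated 5 hr with compounds at 37 C.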

[8] = qHTS assay to identify small molecule agonists of the TGF-beta/Smad signaling pathway (AID 1346859; active means well fitted activation curve with a large enough effect in the signal ratio in the repeat runs, not every such curve was filed as active; the % refers to the signal ratio; further: series mostly up to about 77 µM)
Method in brief: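 After overnight seeding, SBE-bla HEK 293T cells are dosed with compounds in DMSO and kept 5 hr at 37 C, 5% CO2. LiveBLAzer-type FRET substrate is then applied for 2 hr at room temperature.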

[9] = target: Thyrotropin-releasing hormone receptor (Homo sapiens) (UniProt P34981); test: qHTS assay to identify small molecule antagonists of the thyrotropin-releasing hormone receptor (TRHR) signaling pathway (AID 1346877; active means well fitted inhibition curve with a large enough effect in the repeat runs, not every such curve was filed as active; further: series mostly up to about 51 µM)
Sequence of Thyrotropin-releasing hormone receptor (Homo sapiens) (P34981 whole entry, looked up): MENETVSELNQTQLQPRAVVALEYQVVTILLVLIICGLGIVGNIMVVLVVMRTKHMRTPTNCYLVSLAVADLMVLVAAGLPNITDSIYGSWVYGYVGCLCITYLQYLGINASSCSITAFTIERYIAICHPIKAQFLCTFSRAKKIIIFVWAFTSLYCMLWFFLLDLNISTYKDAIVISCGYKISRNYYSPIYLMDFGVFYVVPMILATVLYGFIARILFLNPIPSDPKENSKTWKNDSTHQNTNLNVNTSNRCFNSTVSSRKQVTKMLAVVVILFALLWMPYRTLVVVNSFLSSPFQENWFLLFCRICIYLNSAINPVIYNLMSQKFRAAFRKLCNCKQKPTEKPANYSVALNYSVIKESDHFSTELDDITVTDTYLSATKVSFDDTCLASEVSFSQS
Method in brief: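 Calcium signal in dye-loaded TRHR/HEK293 cells; compounds added 5 min before TRH (1 nM final); fluorescence monitored 3 min at 1 s steps.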

[10] = qHTS assay to identify small molecule agonists of the estrogen receptor alpha (ER-alpha) signaling pathway in the presence of an antagonist - cell viability counter screen (AID 1259386);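 further: series mostly up to about 92 µM; cells exposed to compounds for 22 h at 37 °C before the viability read; nearly all actives have a fitted effect of over 30% in size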
Method in brief: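 Using estrogen-depleted VM7Luc4E2 cells, the 15-concentration compound series was applied together with 10.0nM ICI-182,780 and incubated 22hr at 37C/5% CO2. Cell viability was then scored by CellTiter-Fluor.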

Row | SMILES | Potency [1] | Potency [2] | Potency [3] | Potency [4] | Potency [5] | Potency [6] | outcome [7] | outcome [8] | outcome [9] | activity change, negative = inhibition [1] | activity change, negative = cytotoxicity [5] | viability change, negative = cytotoxic [6] | activity change, negative = cytotoxicity [7] | activation [8] | Potency [10]
1 | N[C@H]1CN(c2c(F)cc3c(=O)c(C(=O)O)cn(C4C[C@H]4F)c3c2Cl)CC12CC2 (stereo partly specified) | inactive | inactive | inactive | inactive | inactive | inactive | inactive | inactive | inactive | – | – | – | – | – | –
2 | OCCOc1ccc(OCCO)cc1 | inactive | inactive | inactive | inactive | inactive | inactive | inactive | inactive | – | – | – | – | – | – | –
3 | O=C[C@H](O)[C@@H](O)[C@H](O)[C@H](O)CO | inactive | inactive | inactive | inactive | inactive | inactive | inactive | inactive | inactive | – | – | – | – | – | –
4 | C=C(C)C(=O)OCCCCCCCC(C)C | inactive | inactive | inactive | inactive | inactive | inactive | inactive | inactive | inactive | – | – | – | – | – | –
5 | CS(=O)(=O)O | inactive | inactive | inactive | inactive | inactive | inactive | inactive | inactive | inactive | – | – | – | – | – | –
6 | c1ccc(CC2=NCCN2)cc1 | inactive | inactive | inactive | inactive | inactive | inactive | inactive | inactive | inactive | – | – | – | – | – | –
7 | O=c1cc(CO)occ1O | inactive | inactive | inactive | inactive | inactive | inactive | inactive | inactive | inactive | – | – | – | – | – | –
8 | Cc1cccn2c(=O)c(-c3nnn[nH]3)cnc12 | – | – | inactive | inactive | – | – | – | – | – | -4.29% [at 19 µM] | 11.1% [at 19 µM] | 3.02% [at 15.8 µM] | 2.08% [at 15.8 µM] | -4.24% [at 15.8 µM] | –
9 | CCCCC/C=C\CCC=O | inactive | inactive | inactive | inactive | – | inactive | inactive | inactive | inactive | – | – | – | – | – | –
10 | CN1CCN(c2cc3c(cc2F)c(=O)c(C(=O)O)cn3-c2ccc(F)cc2)CC1 | – | – | – | inactive | inactive | inactive | inactive | – | inactive | – | – | – | – | – | –
11 | CN(C(=O)c1c(O)c2ccccc2n(C)c1=O)c1ccccc1 | – | inactive | inactive | inactive | – | inactive | inactive | inactive | – | – | – | – | – | – | –
12 | COC(=O)c1ccc(C)cc1C1=NC(C)(C(C)C)C(=O)N1 (stereo unspecified) | – | inactive | inactive | inactive | inactive | inactive | inactive | inactive | inactive | – | – | – | – | – | inactive
13 | CC(=O)OCC(=O)[C@@]1(O)CC[C@H]2[C@@H]3CCC4=CC(=O)CC[C@]4(C)[C@H]3C(=O)C[C@@]21C | – | inactive | – | inactive | inactive | inactive | inactive | inactive | – | – | – | – | – | – | inactive
14 | Cn1c(N)c(N=O)c(=O)n(C)c1=O | – | inactive | – | inactive | inactive | inactive | inactive | inactive | inactive | – | – | – | – | – | –
15 | CCOC(=O)CCC(C)=O | – | inactive | inactive | inactive | inactive | inactive | inactive | inactive | – | – | – | – | – | – | inactive
16 | CC/C=C\CC/C=C/CO | – | inactive | inactive | inactive | inactive | inactive | inactive | inactive | inactive | – | – | – | – | – | inactive
17 | CC(=O)CC(C)(C)C1CCCCC1 | – | – | – | inactive | inactive | inactive | inactive | inactive | inactive | – | – | – | – | – | inactive
18 | NC(CSCC(=O)O)C(=O)O (stereo unspecified) | – | – | inactive | inactive | inactive | inactive | inactive | inactive | inactive | – | – | – | – | – | inactive
19 | CCCCC(CC)COC(=O)c1ccccc1O (stereo unspecified) | – | inactive | inactive | inactive | inactive | inactive | inactive | inactive | inactive | – | – | – | – | – | inactive
20 | CCC(C)C1CCCCC1=O (stereo unspecified) | inactive | – | – | inactive | inactive | inactive | inactive | inactive | inactive | – | – | – | – | – | –
21 | O=C1CCCC(=O)C1 | – | inactive | inactive | inactive | inactive | inactive | inactive | inactive | inactive | – | – | – | – | – | inactive
22 | N=C(N)c1ccc2cc(OC(=O)c3ccc(N=C(N)N)cc3)ccc2c1 | – | inactive | inactive | inactive | inactive | inactive | inactive | inactive | inactive | – | – | – | – | – | inactive

Row | SMILES | Potency [1] | Potency [2] | Potency [3] | Potency [4] | Potency [5] | Potency [6] | outcome [7] | outcome [8] | outcome [9] | activity change, negative = inhibition [1] | activity change, negative = cytotoxicity [5] | viability change, negative = cytotoxic [6] | activity change, negative = cytotoxicity [7] | activation [8] | Potency [10]
23 | OC(CCN1CCCCC1)(c1ccccc1)C1CC2C=CC1C2 (stereo unspecified) | – | inactive | inactive | inactive | inactive | inactive | inactive | inactive | inactive | – | – | – | – | – | –
24 | CC(C[N+](C)(C)C)OC(N)=O (stereo unspecified) | – | – | inactive | inactive | inactive | inactive | inactive | inactive | inactive | – | – | – | – | – | inactive
25 | CCS(=O)(=O)c1ccc(OC)c(C(=O)OC)c1 | – | – | – | inactive | inactive | inactive | inactive | inactive | inactive | – | – | – | – | – | inactive
26 | Cc1c(O)cccc1O | – | inactive | inactive | inactive | inactive | inactive | inactive | inactive | inactive | – | – | – | – | – | inactive
27 | O=C(CCCN1CCN(c2ccccn2)CC1)c1ccc(F)cc1 | – | inactive | inactive | inactive | inactive | inactive | inactive | inactive | inactive | – | – | – | – | – | inactive
28 | CCCCCOC(=O)CCCCC | – | – | inactive | inactive | inactive | inactive | inactive | inactive | inactive | – | – | – | – | – | inactive
29 | COc1ccc2c(c1)CCCC2=O | – | inactive | inactive | inactive | inactive | inactive | inactive | inactive | – | – | – | – | – | – | inactive
30 | CO[Si](CCCOCC1CO1)(OC)OC (stereo unspecified) | – | inactive | inactive | inactive | inactive | inactive | inactive | inactive | inactive | – | – | – | – | – | inactive
31 | O=C(CCCN1CCC(O)(c2cccc(C(F)(F)F)c2)CC1)c1ccc(F)cc1 | – | – | – | inactive | – | inactive | inactive | inactive | inactive | – | – | – | – | – | inactive
32 | CC(C(=O)O)c1ccc(CC2CCCC2=O)cc1 (stereo unspecified) | – | inactive | inactive | inactive | inactive | inactive | inactive | inactive | inactive | – | – | – | – | – | inactive
33 | CC(=O)Nc1c(I)cc(I)c(C(=O)O)c1I | – | inactive | inactive | inactive | inactive | inactive | inactive | inactive | – | – | – | – | – | – | inactive
34 | COc1ccc(CCN(C)CCCC(C#N)(c2cc(OC)c(OC)c(OC)c2)C(C)C)cc1OC (stereo unspecified) | – | inactive | inactive | inactive | inactive | inactive | inactive | inactive | inactive | – | – | – | – | – | –
35 | O=C(O)CNC(=O)c1ccc([N+](=O)[O-])cc1 | – | inactive | inactive | inactive | inactive | inactive | inactive | inactive | inactive | – | – | – | – | – | inactive
36 | N#Cc1ccc(C2CCCc3cncn32)cc1 (stereo unspecified) | – | inactive | inactive | inactive | inactive | inactive | inactive | inactive | inactive | – | – | – | – | – | inactive
37 | O=c1cc(-c2ccccc2)oc2ccccc12 | – | – | 61.1 µM (active) | – | – | inactive | inactive | inactive | inactive | – | – | – | – | – | –
38 | NS(=O)(=O)c1cc2c(cc1Cl)NC(C1CC3C=CC1C3)NS2(=O)=O (stereo unspecified) | – | inactive | inactive | inactive | inactive | inactive | inactive | inactive | inactive | – | – | – | – | – | inactive
39 | O=C1OC(=O)C2CCCCC12 (stereo unspecified) | – | inactive | inactive | inactive | inactive | inactive | inactive | inactive | – | – | – | – | – | – | inactive
40 | CCOC(=O)c1ccc(C)cc1 | – | inactive | inactive | inactive | inactive | inactive | inactive | inactive | inactive | – | – | – | – | – | inactive
41 | C[N+](C)(C)CCCCCC[N+](C)(C)C | – | inactive | inactive | inactive | inactive | inactive | inactive | inactive | inactive | – | – | – | – | – | inactive
42 | Cc1nc2c([nH]1)c(=O)n(C)c(=O)n2Cc1ccco1 | – | inactive | inactive | inactive | inactive | inactive | inactive | inactive | inactive | – | – | – | – | – | inactive
43 | O=[N+]([O-])c1ccc(F)cc1F | – | – | inactive | inactive | inactive | inactive | inactive | inactive | – | – | – | – | – | – | inactive
44 | FC(F)OC(Cl)C(F)(F)F (stereo unspecified) | – | inactive | – | inactive | inactive | inactive | inactive | inactive | inactive | – | – | – | – | – | inactive
